Measurements as given in PubChem BioAssay AID1520 (The Scripps Research Institute Molecular Screening Center, 2009).
The other results are listed elsewhere or left out. Active and inactive are the calls of the source.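 The calls were made as follows: active = cell growth inhibition above the hit limit set in the earlier mutant JAK2 cell screen (cut at about 27% in these data); inactive = the rest.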

Assay: parental Ba/F3 cell viability inhibition, counter-screen for JAK2V617F inhibitor project, murine pro-B, CellTiter-Glo luminescence (AID 1520);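 also: plate controls were DMSO-treated cells for no effect and JAK Inhibitor I control wells for full effect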
Settings: at 5.6 µM, hits give high values, cells kept alive by added IL-3

Row | SMILES | inhibition
1 | c1ccc2c(c1)CSc1sccc1C2=C1CCNCC1 | 0.77% (inactive)
2 | O=C(CCl)N(Cc1cccc([N+](=O)[O-])c1)c1cccc(Cl)c1 | 87.5% (active)
3 | CN(Cc1ccc2nsnc2c1)Cc1nc(Cc2cccc(F)c2)no1 | -7.97% (inactive)
4 | COc1ccc(Cc2nnc(N/N=C/c3ccccc3O)[nH]c2=O)cc1OC | 85.6% (active)
5 | O=c1oc2ccccc2cc1-c1cn(-c2ccccc2)c(=S)[nH]1 | 50% (active)
6 | CCC1CCCCN1CCCNC(=O)c1cc2c(Cl)nc3ccccc3c2s1 (stereo not drawn) | 0.54% (inactive)
7 | O=C(CCl)Nc1ccc(Sc2ccc(NC(=O)CCl)cc2)cc1 | 47.3% (active)
8 | CCCc1nc2ccccc2c(=O)n1/N=C/c1ccc(O)c(O)c1 | 1.92% (inactive)
9 | Cc1ccc(C2=NN(C)c3nc4ccccc4n3C2)cc1 | -0.44% (inactive)
10 | CCCn1c(NC(=O)C23CC4CC(CC(O)(C4)C2)C3)nc2ccccc21 | -7.65% (inactive)
11 | CSCC(=O)N1CCCC(C(=O)c2cc(F)ccc2F)C1 (stereo not drawn) | -3.79% (inactive)
12 | Cc1ccc(NC(=S)N(CCCN2CCC(C)CC2)Cc2ccco2)cc1 | 28.7% (active)
13 | Cn1c(CCN2CCCCCC2)nc2cc(NC(=O)Nc3ccccc3)ccc21 | -5% (inactive)
14 | COc1cc(OC)c(C(=O)NC2CCCCCC2)cc1OC | -5.51% (inactive)
15 | Oc1ccc(/C=N/Nc2ccc(C(F)(F)F)cn2)cc1O | 76.2% (active)
16 | COc1cc(OC)cc(C(=O)N[C@H](C(=O)Nc2nc3ccccc3[nH]2)C(C)C)c1 | 86% (active)
17 | COc1ccc(OC)c(Nc2nc(-c3ccc(O)c(O)c3)cs2)c1 | 72.9% (active)
18 | Cc1ccc(S(=O)(=O)C2(S(=O)(=O)c3ccc(C)cc3)CCCC2)cc1 | 32.1% (active)
19 | COc1ccc(-c2csc(Nc3ccc(O)cc3)n2)cc1 | 63% (active)
20 | Cc1cccc(NC(=O)c2ccc([N+](=O)[O-])o2)c1 | 10.6% (inactive)
21 | N#C/C=C\Oc1ccc(Cl)cc1N | -2.4% (inactive)
22 | CCn1c(/C=C/c2ccc([N+](=O)[O-])o2)nc2ccccc2c1=O | 106% (active)
23 | COc1ccccc1N1CCN(Cc2ccc(OC)c3ccccc23)CC1 | -5.1% (inactive)
